# Data taken from PubChem BioAssay (Tox21).
# Unmarked numbers belong to inactive results. Records with an inconclusive call do not appear. A call without a number means that no potency is given here. Calls of active or inactive are those of the source. Calls come from the whole dose curve; as a rule, active = well fitted curve in the direction sought with a large enough effect in the repeat runs; inconclusive = weak or mixed curves; inactive = no such curve, though single readings can be large; an effect the other way counts as inactive or inconclusive.
# How the values were obtained:
# [1] = qHTS RealTime-Glo MT Cell Viability Assay in HepG2 cells - 40 hour (AID 1224870); note: nearly all actives have a fitted effect of over 50% in size
# Procedure, shortened: (§1)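 HepG2 cells mixed with RealTime-Glo MT reagents (NanoLuc plus cell-permeant prosubstrate) were seeded at 600 cells/well, incubated 5 h at 37 C/5% CO2, then pinned with compounds in DMSO; nonlytic luminescence tracked viability during 40 h treatment.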
# [2] = A CellTox Green Cytotoxicity Assay to monitor cytotoxicity in HEK293 cells - 40 hour (AID 1224871); note: nearly all actives have a fitted effect of over 45% in size
# Procedure, shortened: (§2)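 Tox21 screen in HEK293: membrane-impermeant cyanine dye fluoresces on binding dead-cell DNA; compound pinned 5 h post-seeding, plates held at 37 C, signal read repeatedly through 40 h.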
# [3] = qHTS RealTime-Glo MT Cell Viability Assay in HEK293 cells - 16 hour (AID 1224872); note: top concentration of the series differs between compounds; nearly all actives have a fitted effect of over 50% in size
# Procedure, shortened: (§3)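 Viability tracked continuously by luminescence as live cells reduce a prosubstrate for NanoLuc; HEK293 cells preincubated 5 h, compound-treated at 37 C, and read at 0, 8, 16, 24, 32 and 40 h.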
# [4] = qHTS RealTime-Glo MT Cell Viability Assay in HepG2 cells - 8 hour (AID 1224873); note: nearly all actives have a fitted effect of over 55% in size
# Procedure, shortened: as §1
# [5] = A CellTox Green Cytotoxicity Assay to monitor cytotoxicity in HEK293 cells - 24 hour (AID 1224875); note: series mostly up to about 77 µM; nearly all actives have a fitted effect of over 45% in size
# Procedure, shortened: as §2
# [6] = A CellTox Green Cytotoxicity Assay to monitor cytotoxicity in HepG2 cells - 16 hour (AID 1224876); note: nearly all actives have a fitted effect of over 45% in size
# Procedure, shortened: (§4)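 Measurements at 0, 8, 16, 24, 32 and 40 h of treatment captured CellTox Green fluorescence in HepG2 cells that had been co-plated with reagent and preincubated 5 h at 37 C/5% CO2.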
# [7] = qHTS RealTime-Glo MT Cell Viability Assay in HepG2 cells - 32 hour (AID 1224877); note: nearly all actives have a fitted effect of over 55% in size
# Procedure, shortened: (§5)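 Viability was tracked continuously by NanoLuc luminescence from prosubstrate reduced by living HepG2 cells, at successive time points over 40 h of compound exposure. Cells with reagent were preincubated 5 h at 37 °C before compound addition.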
# [8] = A CellTox Green Cytotoxicity Assay to monitor cytotoxicity in HepG2 cells - 24 hour (AID 1224878); note: nearly all actives have a fitted effect of over 45% in size
# Procedure, shortened: as §4
# [9] = qHTS RealTime-Glo MT Cell Viability Assay in HEK293 cells - 0 hour (AID 1224880); note: nearly all actives have a fitted effect of over 45% in size; note: potency is the fitted concentration of half-maximal effect
# Procedure, shortened: (§6)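 HEK293 + NanoLuc + prosubstrate, 600 cells/well; 5 h, 37 C/5% CO2; compound 23 nL in DMSO by pintool; 37 C; luminescence read at 0, 8, 16, 24, 32 and 40 h time points.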
# [10] = A CellTox Green Cytotoxicity Assay to monitor cytotoxicity in HepG2 cells - 0 hour (AID 1224882); note: nearly all actives have a fitted effect of over 35% in size
# Procedure, shortened: as §4
# [11] = A CellTox Green Cytotoxicity Assay to monitor cytotoxicity in HEK293 cells - 8 hour (AID 1224884); note: nearly all actives have a fitted effect of over 35% in size
# Procedure, shortened: as §2
# [12] = qHTS RealTime-Glo MT Cell Viability Assay in HepG2 cells - 16 hour (AID 1224885); note: nearly all actives have a fitted effect of over 50% in size
# Procedure, shortened: as §5
# [13] = qHTS RealTime-Glo MT Cell Viability Assay in HEK293 cells - 8 hour (AID 1224887); note: top concentration of the series differs between compounds; nearly all actives have a fitted effect of over 50% in size
# Procedure, shortened: as §6
# [14] = A CellTox Green Cytotoxicity Assay to monitor cytotoxicity in HEK293 cells - 16 hour (AID 1224888); note: nearly all actives have a fitted effect of over 35% in size
# Procedure, shortened: as §2
# [15] = qHTS RealTime-Glo MT Cell Viability Assay in HepG2 cells - 0 hour (AID 1224889); note: nearly all actives have a fitted effect of over 50% in size; note: potency is the fitted concentration of half-maximal effect
# Procedure, shortened: as §5
# [16] = qHTS RealTime-Glo MT Cell Viability Assay in HEK293 cells - 40 hour (AID 1224874); settings: RealTime-Glo luminescence; max response: stronger effect = lower value; note: nearly all actives have a fitted effect of over 50% in size
# Procedure, shortened: as §6
# [17] = qHTS RealTime-Glo MT Cell Viability Assay in HEK293 cells - 24 hour (AID 1224886)
# Procedure, shortened: as §3
# [18] = A CellTox Green Cytotoxicity Assay to monitor cytotoxicity in HepG2 cells - 40 hour (AID 1224879); note: nearly all actives have a fitted effect of over 40% in size
# Procedure, shortened: as §4
# [19] = A CellTox Green Cytotoxicity Assay to monitor cytotoxicity in HepG2 cells - 32 hour (AID 1224883); note: nearly all actives have a fitted effect of over 50% in size
# Procedure, shortened: as §4
# [20] = A CellTox Green Cytotoxicity Assay to monitor cytotoxicity in HEK293 cells - 32 hour (AID 1224881); note: nearly all actives have a fitted effect of over 40% in size
# Procedure, shortened: as §2
Compound,Potency [1],Potency [2],Potency [3],outcome [4],Potency [5],Potency [6],Potency [7],Potency [8],Potency [9],Potency [10],Potency [11],outcome [12],Potency [13],Potency [14],Potency [15],max response [16],Potency [17],Potency [18],Potency [19],Potency [20]
O=Cc1ccc(Cl)c([N+](=O)[O-])c1,inactive,inactive,inactive,inactive,inactive,inactive,inactive,inactive,inactive,inactive,inactive,inactive,inactive,inactive,inactive,–,–,–,–,–
c1ccc(CN(Cc2ccccc2)Cc2ccccc2)cc1,inactive,inactive,inactive,inactive,inactive,inactive,inactive,–,inactive,inactive,inactive,inactive,inactive,inactive,inactive,4.19%,inactive,–,–,–
CCC[Si](OC)(OC)OC,inactive,inactive,inactive,–,inactive,inactive,inactive,inactive,inactive,inactive,inactive,inactive,inactive,inactive,inactive,-8.66%,inactive,inactive,inactive,–
Cc1cc(SC2=C(O)C[C@@](CCc3ccc(N)cc3)(C(C)C)OC2=O)c(C(C)(C)C)cc1CO,inactive,inactive,inactive,inactive,inactive,–,inactive,inactive,11 µM (active),inactive,–,inactive,inactive,inactive,19.5 µM (active),-1.78%,inactive,inactive,inactive,inactive
